This is an account of results in PubChem BioAssay.

SMILES strings stand for the structures. The source made the active and inactive calls.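 The calls were made as follows, unless noted: active = visually confirmed hit in the image check and inhibition above 20%; inconclusive = visually confirmed hit but inhibition not above 20%; inactive = no visual hit in the image check.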

A word on the inhibition: it is the drop in the measured response relative to a control, in per cent.

Assay [1] can be described thus: inhibitors of TNFa-induced NFkB p65 translocation, primary screen, imaging, HUVEC, MLSMR starter and 10KST1 sets (AID 438;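 active = inhibition above 20% together with a positive visual image hit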;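 also: compound added about 3h40 before a 20 min TNFalpha stimulation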;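 as to inhibition: signal is the nuclear over cytoplasmic p65 intensity ratio per well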). The conditions noted are these: HUVEC TNFa-induced p65 nuclear translocation; cell count: measured here: nuclei count (cytotoxicity indicator), at 2.08 µM; inhibition: at 2 µM, stronger effect = higher value, 0% TNFa-plus-vehicle, 100% no-TNFa wells.
Assay [2] is described as follows: endothelial E-selectin expression blockers – imaging, HUVEC, immunofluorescence, MLSMR starter and 10KST1 sets, primary screen (AID 487).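 As to inhibition: signal is fraction of cell area covered by stained E-selectin grains.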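 As to nuclei count: 100% = median nuclei count of all wells on the same plate.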 The settings on record: HUVEC TNFalpha-induced E-selectin immunofluorescence imaging, at 2 µM; inhibition: stronger effect = higher value; nuclei count: measured here: cell number, toxicity.
The nature of assay [3]: Primary imaging screen for DUSP6 inhibitors that restore phospho-Erk in transfected HeLa cells, chemical complementation (AID 609;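 active = compounds giving at least 50% inhibition in the cell-based MKP-3 phosphatase rescue imaging test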;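 as to inhibition: phospho-Erk level distribution per well compared with pooled transfected vehicle control wells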). The conditions noted are these: HeLa MKP-3 transfected, phospho-Erk imaging KS statistic, at 10 µM, cells stimulated with TPA for 15 min.
The target in assay [4] is Dual specificity protein phosphatase 6 (Homo sapiens) (UniProt Q16828). The assay is described as above. The settings on record: HeLa MKP-3 transfected, phospho-Erk imaging KS statistic; at 10 µM; stronger effect = higher value; cells stimulated with TPA for 15 min.
Dual specificity protein phosphatase 6 (Homo sapiens), sequence (Q16828 whole entry, looked up): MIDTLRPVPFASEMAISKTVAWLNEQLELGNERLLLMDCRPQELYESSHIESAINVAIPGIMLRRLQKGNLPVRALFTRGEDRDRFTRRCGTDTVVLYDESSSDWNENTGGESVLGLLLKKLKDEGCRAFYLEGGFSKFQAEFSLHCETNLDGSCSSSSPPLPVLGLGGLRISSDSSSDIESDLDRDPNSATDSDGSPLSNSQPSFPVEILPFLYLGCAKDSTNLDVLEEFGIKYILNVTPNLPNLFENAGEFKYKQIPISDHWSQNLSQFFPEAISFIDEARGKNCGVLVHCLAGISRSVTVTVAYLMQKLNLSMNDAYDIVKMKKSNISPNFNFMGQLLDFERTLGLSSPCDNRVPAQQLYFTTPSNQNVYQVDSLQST
Assay [5] deals with Voltage-gated potassium channel subunit beta-2 (Rattus norvegicus) (UniProt P62483). Nature of the assay: inhibitors of rat Kvbeta2 reductase activity – biochemical, NADPH fluorescence, primary screen (AID 622;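 active = fluorescence slope higher than the sample average by over 3 SD, cut at about -0.22 in these data, passing the limit was not always enough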;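 also: slope of raw intensity against log time taken from 70 to 1610 s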). The settings on record: recombinant KvBeta, 4-cyanobenzaldehyde reduction, at 10 µM, stronger effect = higher value.
Voltage-gated potassium channel subunit beta-2 (Rattus norvegicus), sequence (P62483 whole entry, looked up): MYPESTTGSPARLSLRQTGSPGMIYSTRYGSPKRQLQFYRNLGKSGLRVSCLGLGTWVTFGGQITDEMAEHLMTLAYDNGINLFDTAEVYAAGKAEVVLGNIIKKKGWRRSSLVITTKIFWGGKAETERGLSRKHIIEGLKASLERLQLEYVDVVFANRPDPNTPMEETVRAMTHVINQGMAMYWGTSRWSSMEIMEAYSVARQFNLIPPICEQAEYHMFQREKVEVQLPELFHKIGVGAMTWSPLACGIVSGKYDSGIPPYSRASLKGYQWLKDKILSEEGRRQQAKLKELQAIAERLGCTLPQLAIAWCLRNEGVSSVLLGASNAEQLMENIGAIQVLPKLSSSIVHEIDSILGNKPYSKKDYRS
Assay [6] has the same target. Nature of the assay: enhancers of rat Kvbeta2 NADPH turnover – biochemical, NADPH fluorescence, primary screen (AID 623;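 active = NADPH fluorescence slope more negative than the mean of all samples by about 3 SD, 99.7% confidence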;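 also: fluorescence intensity change per second fitted from 20 to 320 s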). The conditions noted are these: Recombinant KvBeta, NADPH fluorescence decrease slope, 10 min; at 10 µM; stronger effect = lower value.
Assay [7] has as its target Muscarinic acetylcholine receptor M4 (Homo sapiens) (UniProt P08173). Description: M4-linked GIRK flux change, two-sided – cell-based, HEK293 M4/GIRK, thallium flux, BTC-AM, M4 allosteric agonist project, primary screen (AID 625;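 active = fluorescence slope after compound addition differing from the mean of all tested samples at 99.7% confidence, mostly higher but some lower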;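 also: thallium influx through GIRK channels coupled to M4 in HEK293 cells with BTC-AM dye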). The conditions noted are these: at 10 µM, actives lie on both sides.
Assay [8] is described as follows: inhibitors of larval lipid processing in zebrafish, primary screen, whole organism, PED6 fluorescence, gall bladder and intestine (AID 686;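 active = a full or partial loss of lipid-probe fluorescence in the fish gall bladder, intestine or both, judged by eye; inactive = no fluorescence loss, or compound toxic to the fish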;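 also: larvae 5 to 7 days old with five fish per well; signal comes from phospholipase A2 cleavage of quenched PED6 carried via bile; overnight exposure to compound and PED6 before scoring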). The settings on record: Zebrafish larvae PED6 lipid processing, fluorescence scoring; screened at 20 µM (by protocol).
Assay [9] is described as follows: loss of swimming-algae plug formation – whole organism, Chlamydomonas reinhardtii, WT vs cilia-less mutant, absorbance, 96-well, primary screen (AID 463189;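 active = inhibition at or above 50% relative to wild type and mutant plate controls; inactive = inhibition below 50%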;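 also: 0% = wild type cc124 cells in DMSO and 100% = ciliumless bld1 mutant cells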). The conditions noted are these: Chlamydomonas reinhardtii gravitaxis, OD600 absorbance, 2 days; at 10 µM; stronger effect = higher value.
The mark [10] stands for this setting: measured here: cell density z-score.
The mark [11] stands for this setting: measured here: nuclear c-Myc green intensity z-score.
[12] abbreviates: measured here: nuclear pErk red intensity z-score, stronger effect = higher value.

Muscarinic acetylcholine receptor M4 (Homo sapiens), sequence (P08173 whole entry, looked up): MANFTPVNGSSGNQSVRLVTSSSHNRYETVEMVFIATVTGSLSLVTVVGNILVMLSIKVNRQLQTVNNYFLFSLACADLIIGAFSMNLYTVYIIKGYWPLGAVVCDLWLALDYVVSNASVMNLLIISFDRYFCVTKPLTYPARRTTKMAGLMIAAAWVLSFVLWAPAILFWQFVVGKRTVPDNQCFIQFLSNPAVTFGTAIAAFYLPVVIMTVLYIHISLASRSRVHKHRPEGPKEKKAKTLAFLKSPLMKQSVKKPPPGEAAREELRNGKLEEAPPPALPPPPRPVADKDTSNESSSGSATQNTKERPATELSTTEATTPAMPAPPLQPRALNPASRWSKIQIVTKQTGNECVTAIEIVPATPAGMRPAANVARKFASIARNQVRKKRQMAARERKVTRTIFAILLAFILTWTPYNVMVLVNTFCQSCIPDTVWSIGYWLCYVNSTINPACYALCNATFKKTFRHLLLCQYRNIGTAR

As for `C=CCc1cccc(CNc2nc3ccccc3n2C(C)C)c1O`, the cell count in assay [1] came to 653. The inhibition in [1] was 4.4% (inactive); in [2] it was 17.8% (inactive); in assay [4] it was -3.95% (inactive); in [9] it was 2.16% (inactive). This compound also yielded a nuclei count in assay [2] of 145%. For the same compound, the values for the z-score in [3] (setting [10]), in [3] (setting [11]) and in assay [3] (setting [12]) were -1.18, 1.98 and 1.18, respectively. For the same compound, the fluorescence slope in assay [5] was -0.502 (inactive); in [7], 0.00595 (inactive). In addition, the NADPH fluorescence slope in [6] is -9.2e-05 (inactive). Further, the compound was called inactive in [8].
Take `NC(=O)C1CCN(CCC(=O)Nc2ccc(Br)cc2)CC1`: in [1], the cell count was 619. Further, the inhibition in assay [1] is -14.3% (inactive); in [2], -30.8% (inactive); in assay [4], 7.42% (inactive); in assay [9], 44% (inactive). This compound showed a nuclei count in [2] of 163%. Besides, the z-score in assay [3] (setting [10]) is 0.663; in [3] (setting [11]), -1.51; in [3] (setting [12]), 0.0444. For the same compound, the fluorescence slope in assay [5] is -0.426 (inactive); in assay [7], 0.00492 (inactive). The NADPH fluorescence slope in assay [6] was -5.4e-05 (inactive). Moreover, in assay [8], the outcome was inactive.
Consider `Cc1cc(=O)oc2c(CN3CCCCC3)c(O)c(Cl)cc12`, for which the cell count in [1] worked out at 703. Further, the inhibition was -7.3% (inactive) in assay [1], -40.4% (inactive) in assay [2], 7.83% (inactive) in assay [4] and 15.8% (inactive) in assay [9]. Also, the nuclei count in assay [2] is 146%. The values for the z-score in assay [3] (setting [10]), in [3] (setting [11]) and in [3] (setting [12]) were 0.085, 0.889 and -2.46, respectively. In addition, the fluorescence slope was -0.0387 (inactive) in assay [5] and 0.0046 (inactive) in [7]. For the same compound, in [6], the NADPH fluorescence slope is -0.000132 (inactive). In addition, in assay [8], the result was inactive.
Turning to `Cc1nn(C)cc1/C=N/n1nnnc1N`, the cell count in assay [1] is 680. The inhibition is -10.2% (inactive) in assay [1], -45.8% (inactive) in assay [2], 4.37% (inactive) in [4] and 11.8% (inactive) in assay [9]. For the same compound, the nuclei count in assay [2] was found to be 155%. The values for the z-score in assay [3] (setting [10]), in assay [3] (setting [11]) and in assay [3] (setting [12]) were 0.00474, -1.39 and 0.944, respectively. The fluorescence slope in assay [5] was -0.487 (inactive); in assay [7], 0.00512 (inactive). The NADPH fluorescence slope in assay [6] was -3.8e-05 (inactive). Further, the result in [8] was inactive.
For `CN(Cc1ccccc1)c1ncnc2ccc(Br)cc12`, the cell count in assay [1] was found to be 591. The inhibition was -9.8% (inactive) in assay [1], -5.2% (inactive) in assay [2], 2.92% (inactive) in [4] and 18.9% (inactive) in assay [9]. Besides, the nuclei count in [2] was found to be 116%. The figures for the z-score in [3] (setting [10]), in [3] (setting [11]) and in assay [3] (setting [12]) were -0.293, -0.951 and 0.281, respectively. Also, the fluorescence slope was -0.517 (inactive) in [5] and 0.00669 (inactive) in assay [7]. For the same compound, the NADPH fluorescence slope in assay [6] was -8e-05 (inactive). Also, the compound was classed as inactive in [8].
In the case of `CC(C)COC(=O)CCNc1n[nH]c(=O)[nH]c1=O`, the cell count in [1] was 622. Also, the inhibition in assay [1] was -4.8% (inactive); in assay [2] it was -26.4% (inactive); in assay [4], -11.5% (inactive); in [9], -4.85% (inactive). Also, in [2], the nuclei count is 174%. The z-score in [3] (setting [10]) is 0.623; in assay [3] (setting [11]), -0.835; in assay [3] (setting [12]) it was -0.389. Also, the fluorescence slope in [5] is -0.505 (inactive); in [7] it was 0.00627 (inactive). Besides, the NADPH fluorescence slope in assay [6] was -4.2e-05 (inactive). Also, the result in [8] was inactive.
Turning to `CCCC(CCC(=O)Nc1ccc(C(=O)OCC)cc1)C(=O)O` (centres undefined), the cell count in assay [1] came to 368. The inhibition is -0.1% (inactive) in assay [1], -147% (inactive) in assay [2], 20.2% (inactive) in [4] and -0.026% (inactive) in [9]. The nuclei count in [2] is 152%. Moreover, the z-score is -0.648 in [3] (setting [10]), 0.519 in assay [3] (setting [11]) and -0.661 in assay [3] (setting [12]). In addition, the results for the fluorescence slope in assay [5] and in [7] were -0.484 (inactive) and 0.0051 (inactive), respectively. Moreover, in [6], the NADPH fluorescence slope is -4.5e-05 (inactive). Moreover, the result in [8] was inactive.
For `Cc1ccc(-c2n[nH]c(=O)c3ccccc23)cc1S(=O)(=O)NCCN1CCOCC1`, the cell count in [1] was 449. Further, the inhibition in assay [1] was -1.8% (inactive); in [2], -80.2% (inactive); in [4], -3.95% (inactive); in [9], 19.7% (inactive). The compound further came in with a nuclei count in assay [2] of 160%. Moreover, the z-score was -0.696 in assay [3] (setting [10]), 0.423 in [3] (setting [11]) and 0.442 in [3] (setting [12]). Moreover, the fluorescence slope in [5] is -0.41 (inactive); in [7], 0.00462 (inactive). The NADPH fluorescence slope in assay [6] was -4.4e-05 (inactive). Also, the compound was classed as inactive in assay [8].
As for `Cn1ncc2nc[nH]c(=O)c21`, the cell count in assay [1] is 709. In addition, the inhibition was 2% (inactive) in assay [1], -49.9% (inactive) in assay [2], 5.95% (inactive) in assay [4] and 30.9% (inactive) in assay [9]. This compound displayed a nuclei count in assay [2] of 110%. Moreover, the z-score in assay [3] (setting [10]) is -0.739; in assay [3] (setting [11]), -0.543; in assay [3] (setting [12]) it was 1.26. Moreover, the fluorescence slope in [5] is -0.579 (inactive); in assay [7], 0.006 (inactive). In addition, the NADPH fluorescence slope in assay [6] is -3.5e-05 (inactive). For the same compound, the outcome in assay [8] was inactive.
As for `NC(=O)/C(=N\O)c1ccccc1`, in [1], the cell count is 575. For the same compound, the inhibition in assay [1] was 5.9% (inactive); in assay [2] it was -43.3% (inactive); in assay [4], -4.7% (inactive); in assay [9] it was -12.8% (inactive). The nuclei count in [2] came out at 113%. The z-score in [3] (setting [10]) is -0.256; in [3] (setting [11]), -0.324; in [3] (setting [12]) it was 0.104. In addition, the fluorescence slope in assay [5] is -0.461 (inactive); in [7] it was 0.00531 (inactive). Besides, the NADPH fluorescence slope in assay [6] is -5.1e-05 (inactive). For the same compound, the compound was called inactive in assay [8].
As to `FC(F)(F)c1cccc(-n2cccc2/C=N/n2cnnc2)c1`, in assay [1], the cell count was determined as 415. For the same compound, the inhibition in [1] was -3.1% (inactive); in assay [2], 39.9% (inactive); in assay [4], -0.608% (inactive); in assay [9] it was 13.6% (inactive). For the same compound, the nuclei count in assay [2] amounted to 140%. Besides, the z-score in assay [3] (setting [10]) was -1.39; in assay [3] (setting [11]), 0.953; in assay [3] (setting [12]) it was 1.88. In addition, the figures for the fluorescence slope in assay [5] and in assay [7] were -0.438 (inactive) and 0.00494 (inactive), respectively. Further, the NADPH fluorescence slope in assay [6] was -0.00012 (inactive). Besides, the outcome in [8] was inactive.
On to `O=C(CC(c1ccc(F)cc1)c1ccco1)N1CCCC1` (centres undefined), for which, in [1], the cell count stood at 494. Moreover, the inhibition was -4% (inactive) in [1], -36.9% (inactive) in [2], 9.91% (inactive) in assay [4] and -1.73% (inactive) in assay [9]. In addition, the nuclei count in [2] was 182%. The results for the z-score in assay [3] (setting [10]), in assay [3] (setting [11]) and in [3] (setting [12]) were -0.749, 0.895 and -0.708, respectively. The fluorescence slope was -0.404 (inactive) in assay [5] and 0.00541 (inactive) in assay [7]. Besides, in assay [6], the NADPH fluorescence slope was -1.7e-05 (inactive). The outcome in assay [8] was inactive.
Regarding `Nc1nnnn1N=C1CCCCC1`, the cell count in assay [1] came out at 662. Moreover, the inhibition in assay [1] is -3.4% (inactive); in assay [2], -120% (inactive); in assay [4] it was -2.29% (inactive); in [9] it was 2.87% (inactive). In assay [2], this compound yielded a nuclei count of 170%. In addition, the figures for the z-score in [3] (setting [10]), in assay [3] (setting [11]) and in assay [3] (setting [12]) were 0.907, -0.604 and -0.484, respectively. For the same compound, the fluorescence slope in assay [5] was -0.493 (inactive); in [7], 0.00643 (inactive). Besides, in [6], the NADPH fluorescence slope was -3.7e-05 (inactive). Also, the call in assay [8] was inactive.
